# Data reported in the supplement of paper PMC8728848.
# About 410 targets per protein were measured; listed, in parts, are those with the strongest signals and a random draw of the rest.
# B1: FimA-N3 (Actinomyces oris) (protein)
# chain: MHHHHHHSSGVDLGTENLYFQSNAGLQGAQFQLYKAKNAYANTCSNEKEGAPIAINGQTTLTTDAQGAIDIKGLFISDSIDGADRDNQVNAMERCYVLVETKAPAGYVLPAGNGAATPVKVKAGEETTDN
# Key:
# Test in all cases: glycan array binding signal (z-score within array); higher = stronger binding
# Conditions in all cases: glycan notation: IUPAC condensed, linker removed
# [1] = target: Gal3S(b1-4)[Fuc(a1-3)]GlcNAc6S
# Procedure, shortened: (§1)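 Columns mapping to the same glycan were averaged after glycan names were converted to IUPAC-condensed notation. The data come from 3228 arrays in the Consortium for Functional Glycomics database, limited to those with an available protein sequence. Binding is reported as a within-array Z-score averaged across arrays of one protein sequence and across linkers.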
# Gal3S6S(b1-4)GlcNAc6S = target: Gal3S6S(b1-4)GlcNAc6S
# Procedure, shortened: as §1
# Gal6S(b1-3)GlcNAc6S = target: Gal6S(b1-3)GlcNAc6S
# Procedure, shortened: as §1
# GalNAc(b1-3)Gal = target: GalNAc(b1-3)Gal
# Procedure, shortened: as §1
# GalNAc(b1-4)GlcNAc = target: GalNAc(b1-4)GlcNAc
# Procedure, shortened: as §1
# Glc(a1-6)Glc(a1-6)Glc = target: Glc(a1-6)Glc(a1-6)Glc
# Procedure, shortened: as §1
# [2] = target: GlcNAc(b1-2)[GlcNAc(b1-4)]Man(a1-3)[GlcNAc(b1-4)][GlcNAc(b1-2)[GlcNAc(b1-6)]Man(a1-6)]Man(b1-4)GlcNAc(b1-4)[Fuc(a1-6)]GlcNAc
# Procedure, shortened: as §1
# [3] = target: GlcNAc(b1-2)[GlcNAc(b1-6)]Man(a1-6)[GlcNAc(b1-2)Man(a1-3)]Man(b1-4)GlcNAc(b1-4)[Fuc(a1-6)]GlcNAc
# Procedure, shortened: as §1
# GlcNAc(b1-3)Fuc = target: GlcNAc(b1-3)Fuc
# Procedure, shortened: as §1
# [4] = target: GlcNAc(b1-3)Gal(b1-4)GlcNAc(b1-3)Gal(b1-4)GlcNAc(b1-2)[GlcNAc(b1-3)Gal(b1-4)GlcNAc(b1-3)Gal(b1-4)GlcNAc(b1-6)]Man(a1-6)[GlcNAc(b1-3)Gal(b1-4)GlcNAc(b1-3)Gal(b1-4)GlcNAc(b1-2)Man(a1-3)]Man(b1-4)GlcNAc(b1-4)[Fuc(a1-6)]GlcNAc
# Procedure, shortened: as §1
# [5] = target: GlcNAc(b1-3)Gal(b1-4)GlcNAc(b1-3)Gal(b1-4)GlcNAc(b1-3)Gal(b1-4)GlcNAc(b1-3)Gal(b1-4)GlcNAc(b1-2)Man(a1-3)[GlcNAc(b1-3)Gal(b1-4)GlcNAc(b1-3)Gal(b1-4)GlcNAc(b1-3)Gal(b1-4)GlcNAc(b1-3)Gal(b1-4)GlcNAc(b1-2)Man(a1-6)]Man(b1-4)GlcNAc(b1-4)GlcNAc
# Procedure, shortened: as §1
# [6] = target: Man(a1-2)Man(a1-6)[Man(a1-3)]Man(a1-6)[Man(a1-2)Man(a1-2)Man(a1-3)]Man
# Procedure, shortened: as §1
# [7] = target: Man(a1-3)[Man(a1-6)]Man(a1-6)[Man(a1-3)]Man(b1-4)GlcNAc(b1-4)GlcNAc
# Procedure, shortened: as §1
# Man(a1-6)Man = target: Man(a1-6)Man
# Procedure, shortened: as §1
# [8] = target: Neu5Ac(a2-3)Gal(b1-3)GlcNAc(b1-6)GalNAc
# Procedure, shortened: as §1
# [9] = target: Neu5Ac(a2-3)Gal(b1-3)[Fuc(a1-4)]GlcNAc
# Procedure, shortened: as §1
# [10] = target: Neu5Ac(a2-3)GalNAc(b1-4)GlcNAc
# Procedure, shortened: as §1
# [11] = target: Neu5Ac(a2-3)[GalNAc(b1-4)]Gal(b1-4)GlcNAc(b1-3)GalNAc
# Procedure, shortened: as §1
# [12] = target: Neu5Ac(a2-6)Gal(b1-4)GlcNAc(b1-2)Man
# Procedure, shortened: as §1
# [13] = target: Neu5Ac(a2-6)Gal(b1-4)GlcNAc(b1-2)Man(a1-3)Man(b1-4)GlcNAc(b1-4)GlcNAc
# Procedure, shortened: as §1
# [14] = target: Neu5Ac(a2-6)Gal(b1-4)GlcNAc(b1-2)Man(a1-6)[GlcNAc(b1-2)Man(a1-3)]Man(b1-4)GlcNAc(b1-4)GlcNAc
# Procedure, shortened: as §1
# [15] = target: Neu5Ac(a2-6)Gal(b1-4)GlcNAc(b1-2)Man(a1-6)[Man(a1-3)]Man(b1-4)GlcNAc(b1-4)GlcNAc
# Procedure, shortened: as §1
# [16] = target: Neu5Ac(a2-6)Gal(b1-4)GlcNAc(b1-3)GalNAc
# Procedure, shortened: as §1
# [17] = target: Neu5Ac(a2-6)GlcNAc(b1-4)GlcNAc(b1-4)GlcNAc
# Procedure, shortened: as §1
binder,measurement,setting,value
B1,glycan array binding signal (z-score),[1],4.34
same,glycan array binding signal (z-score),Gal3S6S(b1-4)GlcNAc6S,-0.339
same,glycan array binding signal (z-score),Gal6S(b1-3)GlcNAc6S,-0.446
same,glycan array binding signal (z-score),GalNAc(b1-3)Gal,2.63
same,glycan array binding signal (z-score),GalNAc(b1-4)GlcNAc,-0.022
same,glycan array binding signal (z-score),Glc(a1-6)Glc(a1-6)Glc,-0.527
same,glycan array binding signal (z-score),[2],-0.394
same,glycan array binding signal (z-score),[3],-0.252
same,glycan array binding signal (z-score),GlcNAc(b1-3)Fuc,3.03
same,glycan array binding signal (z-score),[4],0.202
same,glycan array binding signal (z-score),[5],-0.047
same,glycan array binding signal (z-score),[6],-0.315
same,glycan array binding signal (z-score),[7],-0.253
same,glycan array binding signal (z-score),Man(a1-6)Man,3.05
same,glycan array binding signal (z-score),[8],0.038
same,glycan array binding signal (z-score),[9],15.7
same,glycan array binding signal (z-score),[10],-0.492
same,glycan array binding signal (z-score),[11],-0.212
same,glycan array binding signal (z-score),[12],-0.531
same,glycan array binding signal (z-score),[13],-0.045
same,glycan array binding signal (z-score),[14],0.223
same,glycan array binding signal (z-score),[15],0.03
same,glycan array binding signal (z-score),[16],-0.16
same,glycan array binding signal (z-score),[17],2.65
